Source: PubChem
Sampled rows, rich in hits. Any-hit rate of the full collection: about 2.4%.
FEN1 inh: inhibitors of human flap endonuclease 1; P39748; Recombinant FEN1 flap cleavage, fluorescence, 15 min; Potency, µM (series often up to 114 µM), without a hit: at the highest dose activity change, negative = inhibition, most hits filed as inhibitors; hit rate 0.35% among 390,000; AID 588795; further: on the % scale 0 is the no-effect control and ±100 the full control effect; nearly all actives have a fitted effect of over 65% in size
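Reaction started by adding substrate (50 nM final) to 10 nM enzyme after 15 min room-temperature compound preincubation. Reads at 0 and 15 min, with data normalized and fitted to a four-parameter Hill equation.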
POLK inh: DNA polymerase kappa (human) inhibition | hit rate 0.53% among 400,000 | purified Pol kappa, fluorescent DNA synthesis assay, 10 min | Q9UBT6 | Potency, µM (series often up to 107 µM), without a hit: top-dose activity, negative = inhibition, usual class: inhibitors | AID 588579; further: on the % scale 0 is the no-effect control and ±100 the full control effect
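Activity was followed as the change in fluorescence between reads at 0 and 10 min after starting the reaction with 50 nM substrate. Beforehand, 10 nM polymerase had been preincubated with compound for 15 min at room temperature.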
Pol iota inh: DNA polymerase iota (human) inhibition | hit rate 1% among 390,000 | AID 588590 | Q9UNA4 | Potency, µM (titrated, usually from 115 µM), for the others: at the top dose activity, negative = inhibition, most hits filed as inhibitors | Pol iota fluorescent replication assay, 10 min
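Pol iota at 10 nM preincubated 15 min with compounds at room temperature; reaction started with fluorescent substrate, 50 nM final. Fluorescence read kinetically at 0 and 10 min; buffer-only wells as negative control.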
WRN helicase inh: blocks human WRN helicase; WRN helicase unwinding, fluorescent forked duplex, kinetic; Potency, µM (top dose mostly 114 µM), inactives show top-dose activity change, negative = inhibition, actives largely listed as inhibitors; hit rate 0.46% among 360,000; AID 651768; further: on the % scale 0 is the no-effect control and ±100 the full control effect; nearly all actives have a fitted effect of over 55% in size
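Screening of the MLSMR collection measured strand separation of a quenched forked DNA duplex (100 nM) by 20 nM WRN with 2 mM ATP, all final. Compounds were preincubated with enzyme 15 min at room temperature.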
POLH inh: blocks human DNA polymerase eta activity. recombinant Pol eta, fluorescent DNA replication assay. hit rate 1.2% among 390,000. Potency, µM (top dose mostly 114 µM), for the others: top-dose activity change, negative = inhibition, most hits filed as inhibitors; further: on the % scale 0 is the no-effect control and ±100 the full control effect
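Fluorescent replication assay: 50 nM final substrate added after a 15 min room-temperature compound preincubation with 10 nM enzyme. Signal taken at 0 min and again at 10 min.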
Pol beta inh: DNA polymerase beta (human) inhibition. AID 485314. P06746. Pol beta primer extension/strand displacement, fluorescence kinetic. Potency, µM (doses to about 114 µM), for inactives: top-dose activity change, negative = inhibition, actives largely listed as inhibitors. hit rate 1.3% among 340,000; further: on the % scale 0 is the no-effect control and ±100 the full control effect
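Enzyme-only controls used 10 nM Pol beta; buffer lacking enzyme served as negative control. Compound preincubated 15 min, then 50 nM substrate added; 0 and 10 min reads at room temperature.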
Numbers without * were called inactive; ? = inconclusive; . = not tested or not shown; ! = not confirmed by another sample; [ ] = another dose, or the depositor's remark. The call rests on the fitted dose curve; in most records, active means well fitted curve in the direction sought with a large enough effect; inconclusive means small, poorly fitted or top-dose-only effect, or another doubt; inactive means no such curve, though single readings can be large; an effect the other way counts as inactive or inconclusive. Potency means the concentration at half of the fitted maximal effect.

SMILES | FEN1 inh | POLK inh | Pol iota inh | WRN helicase inh | POLH inh | Pol beta inh
O=C(CSc1ccccc1F)NC(=O)NCc1ccco1 | -1% | -24% | ? | 4%[11.6 µM] | ? | 10µM*
O=C(Nc1csnn1)OCc1ccccc1 | -4% | -3% | 9% | -2% | -5% | .
Cc1cccc(NC(=O)c2ccc(N(Cc3ccccc3)S(C)(=O)=O)cc2)c1 | -16% | -24% | -5% | . | -21% | -11%
O=C(COc1ccc2c3c(c(=O)oc2c1)CCC3)Nc1ccc(CCO)cc1 | 13% | -3% | ? | -15%[11.6 µM] | 50µM* | ?
O=C(/C=C/c1ccc(/C=C/C(=O)Nc2ccc(C3=NCCN3)cc2)cc1)Nc1ccc(C2=NCCN2)cc1 | . | 19µM* | . | . | . | .
COC(C)(C)[C@H](O)COc1c2ccoc2cc2oc(=O)ccc12 | -2% | -20% | 5% | -6% | -4% | -24%
CCOc1ccc2nc(SCC(=O)NCc3ccc(OC)c(OC)c3)[nH]c2c1 | 8% | -5% | -3% | 8% | -19% | 33%
CC1=C(CCC(=O)O)c2cc3nc(cc4[nH]c(cc5[nH]c(cc1n2)c(C)c5C(C)O)c(C)c4C(C)O)C(C)=C3CCC(=O)O (configuration not stated) | . | 20µM* | . | . | . | .
CC[C@H](C)C(C(=O)N1CCN(C(=O)OC(C)(C)C)CC1)n1cc(C(Cc2ccc(O)cc2)NC(=O)OC(C)(C)C)nn1 (some centres not stated) | 10% | 18% | 6% | 8% | -16% | 20%
Cc1cc(C)c(S(=O)(=O)N2CCOC23CCN(S(C)(=O)=O)CC3)c(C)c1 | . | . | . | 0% | -15% | .
CCCCC(=NCCc1c(C)[nH]c2ccccc12)C1=C(O)CC(c2ccccc2)CC1=O (configuration not stated) | 4% | 4% | 20% | -6%[57.1 µM] | -10% | 2%
COc1ccc(-c2csc(NC(=O)CSc3n[nH]c(N)n3)n2)cc1 | -11% | -5% | 168% | -9% | -7% | 16%
CC/C=C\[C@H](O)[C@H](O)C1=C(C)C(=O)[C@]2(O1)C(=O)N[C@@](OC)(C(=O)c1ccccc1)C2O (some centres not stated) | 0% | ? | ? | 0% | 1% | 35µM*
Cc1cc(C)cc(OCC(=O)Nc2ccc(-n3cnnn3)cc2)c1 | -1% | 2% | 32µM* | -6% | -12% | .
Cc1ccc(S(=O)(=O)N2C3CCCCC3O[C@H]2CC(=O)OCc2ccccc2)cc1 (some centres not stated) | . | . | . | -5% | . | .
COc1ccc(C2Nc3ccccc3C(=O)N2Cc2ccco2)cc1COc1c(C)cccc1C (configuration not stated) | -13% | -16% | 25µM* | . | . | .
COc1cccc(C(=O)Nc2cccc(OCc3cc(=O)n4c5c(sc4n3)CCCC5)c2)c1 | -6% | -3% | 13% | . | 2% | 0%
N#C/C(=C\c1ccccc1OCc1ccc(C(=O)O)cc1)c1ccccc1 | -17% | 0% | 5% | -11% | -8% | -1%
CCCCOCC1CN(c2ccccc2)C(=O)CS1 (configuration not stated) | 13% | -8% | 0% | -7%[11.6 µM] | 20µM* | ?
CCOC(=O)c1ccc(NC(=O)c2cc3c(n(-c4ccc(C)cc4)c2=O)CC(C)(C)CC3=O)cc1 | 17% | 89µM* | ? | . | -19% | -4%
CS(=O)(=O)c1ccc(C(=O)OCC(=O)Nc2cccnc2Cl)cc1[N+](=O)[O-] | 3% | 9% | ? | -19% | 89µM* | .
CCCCNC(=O)N1CCN(c2ccnc3cc(Cl)ccc23)CC1 | ? | -3% | 28µM* | 50µM* | ? | 2%
Cc1ccc(C(=O)c2ccc([N+](=O)[O-])cc2)cc1 | 4% | 3% | 34% | 17% | -12% | -9%
Cc1cc(C)c(S(=O)(=O)ON2C(=O)c3ccccc3C2=O)cc1C | -15% | -8% | -4% | 35µM* | -5% | 3%
CCOC(=O)C1CCN(c2cc3c(cc2NC(=O)c2ccccc2)n(C)c(=O)n3C)CC1 | 12% | 11% | 34% | 0% | -10% | 5%
SMILES | FEN1 inh | POLK inh | Pol iota inh | WRN helicase inh | POLH inh | Pol beta inh
CNC(=O)COC(=O)c1c2c(nc3ccccc13)CCC2 | ? | ? | 8.9µM* | -17%[57.1 µM] | 25µM* | 20µM*
CC[C@]12c3[nH]c4ccccc4c3CCN1C(=O)C(CC(=O)NCCCn1ccnc1)C[C@@H]2C(=O)N1CCN(C(=O)C2CC2)CC1 (some centres not stated) | 12% | -12% | -7% | -1% | -10% | .
COc1ccc(/C=C2\SC(=S)N(CCCC(=O)Nc3ccc(O)cc3)C2=O)cc1 | 6% | 8% | 7% | -7% | 17% | -1%
O=C(Nc1ccccc1C(F)(F)F)C1CCN(S(=O)(=O)c2ccccc2)CC1 | -4% | -7% | 4% | . | -10% | 42%
CCSc1cc(N2CCCC2)nc(-c2ccc(C)cc2)n1 | 89µM* | ? | ? | 0% | 4% | 0%
O=C(/C=C/c1ccco1)OCn1nnc2ccccc2c1=O | -2% | -4% | 29% | -3% | -5% | 20µM*
COc1ccc2ccc3c(c2c1)N=C[C@]1(O3)N(C)c2ccccc2C1(C)C | ? | -8% | ? | 11µM* | 71µM* | 14%
CCOCCCNc1nc2c(C)cccn2c(=O)c1/C=C1\SC(=S)N(CC(C)C)C1=O | -3% | -19% | 19% | -9% | -6% | -10%
CN(C1CCCCC1)S(=O)(=O)c1ccc2c(c1)c(=O)c(C(=O)N1CCN(c3ccc(F)cc3)CC1)cn2C | 18% | -8% | -7% | . | -8% | 0%
COc1ccc2cc3[n+](cc2c1O)CCc1cc2c(cc1-3)OCO2 | . | . | . | 50µM* | . | .
N#Cc1cccc2c1-c1ccccc1/C2=N/NC(N)=S | -8% | -10% | 20µM* | -16% | ? | 1%
CCCCS(=O)(=O)/C=C\C=C/S(=O)(=O)CCCC | -5% | -12% | ? | 45µM* | ? | ?
Cc1cccc(C(=O)Nc2ccc(C(=O)OCc3cc(=O)n4c(C)csc4n3)cc2)c1 | -27% | -5%[60.1 µM] | -28% | . | -21% | 13µM*
COc1ccc2c3c(c(=O)oc2c1)C1O[C@](c2ccsc2)(Cc2ccccc21)O3 | . | . | . | . | . | -23%[22.9 µM]
CC(=O)Nc1ccc(NC(=O)C(C)OC(=O)/C(C#N)=C/c2ccc(N(C)C)cc2)cc1 (configuration not stated) | ? | -4% | ? | ? | ? | .
Cc1cc(C)cc(N(CC(=O)NC2CC3CCC2C3)S(C)(=O)=O)c1 (configuration not stated) | 6% | -8% | 89µM* | 12% | 1% | -1%
CCCOc1ccc(/C=N/NC(=O)c2ccc(Cn3cc([N+](=O)[O-])cn3)o2)cc1 | -5% | -16% | ? | -16%[57.1 µM] | -6% | 32µM*
